Experimental findings from PubChem BioAssay (NCATS) are described below.

Experiment [1] concerns the target Mitogen-activated protein kinase 10 (Mus musculus) (UniProt Q61831). Kind of experiment: JNK3 AlphaScreen Assay (AID 530; active = well fitted curve in either direction with a large enough effect, not every such curve was filed as active;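 also: kinase came from lysate of stimulated human HepG2 cells; signal reports phosphorylation of biotinylated GST-cJun 1-79 at Ser73 with 10 µM ATP; % is scaled to controls: 0 for no effect and ±100 for the full control effect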). The gist of the method:
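Pre-activated (IL-1β/TNFα) JNK3 in HepG2 lysates phosphorylates biotin-GST-cJun(1-79), 10 uM ATP; anti-phospho-cJun(Ser73) AlphaScreen read at room temperature, pH 7.6 Tris buffer. Compounds pre-incubated 15 min as titrations.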
A general note: In Alpha technology, singlet oxygen from a donor bead excites a nearby acceptor bead.

Experiment [2] can be described thus: Cell Viability - Mesenchymal (AID 546).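 Also: cells exposed to compound for 40 hours before reading; 0% = DMSO only and -100% = 100 µM tamoxifen.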 The conditions noted are these: mesenchymal cells viability, qHTS; activity change, negative = cytotoxicity: at 91.7 µM (top of the series). The method in brief: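 Human kidney mesenchymal cells from normal renal glomeruli, 1000 cells/well, rested 5 hr at 37 °C, then treated 40 hr at 37 °C in complete medium. Cellular ATP read by CellTiter-Glo luminescence; AC50 from Hill-equation fits.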
Background: Quantitative high-throughput screening tests each substance at several concentrations.

The nature of experiment [3]: Cell Viability - LYMP1-003 - Assay at 40 hr (AID 964). Also: nearly all actives have a fitted effect of over 60% in size. Also: potency is read from the fitted curve at half-maximal effect. The gist of the method: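 Cells were seeded at 2500 per well and incubated 5 hr at 37 C. Compounds were added across a concentration series and left 40 hr at 37 C. CellTiter-Glo was added for 30 min at room temperature before luminescence reading.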
Experiment [4] in a line: Cell Viability - LYMP2-023 (AID 975).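 Also: cells exposed to compound for 24 hours at 37 °C; nearly all actives have a fitted effect of over 55% in size.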 Also: potency is read from the fitted curve at half-maximal effect.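 As to activity change, negative = cytotoxicity: cellular ATP measured by luciferase luminescence as viability proxy; plate controls were DMSO only for no effect and 92 µM tetraoctylammonium bromide control for full effect.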 The gist of the method:
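2500 cells/well, 5 hr 37 C; cpd 24 hr 37 C; CellTiter-Glo, 30 min RT; luminescence. qHTS conc-response, Hill fit -> AC50. Pos ctrl tetraoctylammonium bromide.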

The nature of experiment [5]: Cell Viability - LYMP2-025 (AID 976).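 Also: cells exposed to compound for 24 h at 37 °C.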 Also: potency is read from the fitted curve at half-maximal effect.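 As to activity change, negative = cytotoxicity: plate controls were DMSO only for no effect and tetraoctylammonium bromide control for full effect.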 The method in brief: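 Seed 2500 LYMP2-025 cells/well; 5 hr at 37 C; add compound; 24 hr at 37 C; add CellTiter-Glo; 30 min RT; read luminescence. AC50 from Hill-modelled concentration-response.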
Experiment [6] is described as follows: Cell Viability - LYMP2-006 (AID 978).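 Also: cells exposed to compound for 24 hours; nearly all actives have a fitted effect of over 60% in size.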 Also: potency is read from the fitted curve at half-maximal effect. The gist of the method:
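Cells are seeded at 2500 per well and rested 5 hr at 37 C. Compounds are added across a concentration series for 24 hr at 37 C, after which ATP is quantified by luciferase luminescence.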

Experiment [7] can be described thus: Cell Viability - LYMP2-024 (AID 988). Also: nearly all actives have a fitted effect of over 60% in size. Also: potency is read from the fitted curve at half-maximal effect.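 As to activity change, negative = cytotoxicity: plate controls were DMSO only for no effect and 92 µM tetraoctylammonium bromide for full effect.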 The method in brief:
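Steps: seed 2500 cells/well, 5 hr 37 C; add compound, 24 hr 37 C; add CellTiter-Glo, 30 min room temperature; read luminescence. AC50 derived by Hill modelling of concentration-dependent ATP loss.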

The target in experiment [8] is Estrogen receptor (Homo sapiens) (UniProt P03372). Kind of experiment: qHTS assay for small molecule antagonists of estrogen receptor alpha signaling (AID 588513; active = well fitted curve in the direction sought with a large enough effect in the signal ratio, with a control signal flat, not every such curve was filed as active; the % refers to the signal ratio; also: % is scaled to controls: 0 for no effect and ±100 for the full control effect). The method in brief:
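Fluorescence from CCF4 substrate after 2 h at room temperature gave reporter activity; cells had been exposed to compound and 0.5nM 17-beta-estradiol for 18 h at 37 C. Hill-equation fitting yielded IC50 and maximal response.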

For experiment [9], the target named is Bile acid receptor (Homo sapiens) (UniProt Q96RI1). In words: qHTS assay for small molecule antagonists of farnesoid X receptor signaling (AID 588526; calls by dose curve; also: % is scaled to controls: 0 for no effect and ±100 for the full control effect). The method in brief:
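Antagonist mode: titrated compounds tested against chenodeoxycholic acid stimulation (normalized to 50 uM CDCA and DMSO) in GeneBLAzer HEK293T cells for 16 h. Beta-lactamase read by CCF4 fluorescence; IC50 from Hill fits.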

Experiment [10] deals with Glucocorticoid receptor (Homo sapiens) (UniProt P04150). Kind of experiment: qHTS assay for small molecule antagonists of glucocorticoid receptor signaling (AID 588533; active = well fitted inhibition curve with a large enough effect in the signal ratio, with a control signal flat, not every such curve was filed as active; the % refers to the signal ratio;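 also: cells stimulated with 2 nM dexamethasone as agonist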; also: potency is read from the fitted curve at half-maximal effect). The method in brief:
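Antagonist-mode qHTS: compound titrations added to GRE-bla HeLa cells, then dexamethasone 2 nM final; 18 h, 37 C. CCF4 FRET fluorescence normalized to dexamethasone and DMSO; IC50 from Hill fit.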

For experiment [11], the target named is Peroxisome proliferator-activated receptor gamma (Homo sapiens) (UniProt P37231). Kind of experiment: qHTS assay for small molecule antagonists of peroxisome proliferator-activated receptor gamma signaling (AID 588537; active = well fitted inhibition curve with a large enough effect in the signal ratio, with a control signal flat, not every such curve was filed as active; the % refers to the signal ratio;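 also: reporter cells co-stimulated with 50 nM rosiglitazone agonist during compound treatment; % of control where 0% means no effect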). The method in brief: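 PPARγ-UAS-bla HEK293 cells (3000/well) in 1% charcoal/dextran-stripped FBS are treated with compound, then stimulated with 50 nM rosiglitazone for 16 h at 37 °C. Read-out is CCF4 β-lactamase fluorescence after 2 h at RT. IC50 comes from Hill fits normalised to rosiglitazone and DMSO.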
Peroxisome proliferator-activated receptor gamma (Homo sapiens), sequence (P37231 whole entry, looked up): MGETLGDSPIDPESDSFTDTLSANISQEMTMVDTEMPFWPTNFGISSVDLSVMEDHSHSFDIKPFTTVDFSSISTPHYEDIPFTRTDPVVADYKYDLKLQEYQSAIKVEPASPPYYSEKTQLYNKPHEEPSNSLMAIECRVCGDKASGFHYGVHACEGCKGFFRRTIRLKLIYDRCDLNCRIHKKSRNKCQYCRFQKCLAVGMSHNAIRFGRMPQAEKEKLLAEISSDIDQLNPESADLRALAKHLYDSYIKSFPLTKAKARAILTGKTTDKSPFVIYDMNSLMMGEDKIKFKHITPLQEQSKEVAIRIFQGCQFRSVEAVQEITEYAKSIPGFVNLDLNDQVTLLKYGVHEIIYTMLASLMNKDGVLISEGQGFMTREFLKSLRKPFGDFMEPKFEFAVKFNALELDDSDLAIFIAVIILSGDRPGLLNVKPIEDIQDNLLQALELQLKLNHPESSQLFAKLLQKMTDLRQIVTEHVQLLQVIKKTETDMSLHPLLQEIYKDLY

In experiment [12] the target is Thyroid hormone receptor beta (Homo sapiens) (UniProt P10828). In words: qHTS assay for small molecule antagonists of thyroid hormone receptor beta signaling (AID 588547; active = well fitted inhibition curve with a large enough effect in the signal ratio, with a control signal flat, not every such curve was filed as active; the % refers to the signal ratio;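 also: cells stimulated with 0.4 nM T3 agonist during compound exposure; % is scaled to controls: 0 for no effect and ±100 for the full control effect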). The conditions noted are these: TR-UAS-bla HEK293, beta-lactamase ratio, antagonist mode, 18 h. The gist of the method:
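TR-UAS-bla GripTite HEK293 cells in 2% charcoal/dextran FBS medium; compounds 0.59 nM to 92 uM with T3 at 0.4nM final, 18 h at 37 C. Beta-lactamase read by CCF4 fluorescence (460/530 nm); Hill fits gave IC50 and efficacy.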

Experiment [13] is described as follows: Cell Viability - LYMP2-008 (AID 980). Also: nearly all actives have a fitted effect of over 60% in size. Also: potency is read from the fitted curve at half-maximal effect. The method in brief:
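qHTS, human lymphoblastoid line, 2500 cells/well; 5 hr preincubation, 24 hr compound, 37 C. CellTiter-Glo ATP luminescence. AC50 via Hill equation. Tetraoctylammonium bromide positive control.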

In experiment [14] the target is Estrogen receptor (Homo sapiens) (UniProt P03372). In words: qHTS assay for small molecule agonists of estrogen receptor alpha signaling (AID 588514; calls by dose curve;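 also: 0% = vehicle only and 100% = reference agonist; nearly all actives have a fitted effect of over 70% in size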). The gist of the method: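 Cells were plated at 5000/well, incubated 4 hrs at 37 C, dosed with compound titration series, incubated 18 hrs at 37 C, loaded with CCF4 dye for 2 hrs at RT, then fluorescence was read.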
Estrogen receptor (Homo sapiens), sequence (P03372 whole entry, looked up): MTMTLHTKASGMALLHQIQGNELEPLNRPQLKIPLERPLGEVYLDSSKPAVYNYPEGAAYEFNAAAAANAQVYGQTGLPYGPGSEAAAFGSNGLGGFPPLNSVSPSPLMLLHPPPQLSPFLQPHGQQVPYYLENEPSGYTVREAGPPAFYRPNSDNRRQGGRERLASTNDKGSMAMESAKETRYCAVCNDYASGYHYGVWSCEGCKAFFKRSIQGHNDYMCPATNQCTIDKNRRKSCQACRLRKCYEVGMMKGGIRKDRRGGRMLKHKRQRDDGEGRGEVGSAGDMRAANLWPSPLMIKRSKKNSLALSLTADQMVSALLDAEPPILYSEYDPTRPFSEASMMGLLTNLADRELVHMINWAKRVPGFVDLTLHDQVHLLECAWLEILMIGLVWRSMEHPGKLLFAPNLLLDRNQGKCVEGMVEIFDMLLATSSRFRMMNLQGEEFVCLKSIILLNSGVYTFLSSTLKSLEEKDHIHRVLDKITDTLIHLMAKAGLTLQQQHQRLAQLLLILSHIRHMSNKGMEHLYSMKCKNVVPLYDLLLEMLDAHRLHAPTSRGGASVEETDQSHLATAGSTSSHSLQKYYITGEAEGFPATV

The target of experiment [15] is Glucocorticoid receptor (Homo sapiens) (UniProt P04150). In words: qHTS assay for small molecule agonists of glucocorticoid receptor signaling (AID 588532; active = well fitted curve in the direction sought with a large enough effect in the signal ratio, with a control signal flat; the % refers to the signal ratio;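 also: 100% = dexamethasone at 0.1 µM and 0% = DMSO only wells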). The note with it: HeLa MMTV-bla, beta-lactamase ratio, agonist, 18 h; stronger effect = higher value; percent of dexamethasone control, DMSO zero. The gist of the method:
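HeLa GRE-bla reporter cells; 18 h compound exposure at 37 C; 2 h CCF4 loading at room temperature; fluorescence at 460 and 530 nm; EC50 by Hill equation.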

The nature of experiment [16]: Cell Viability - LYMP2-026 (AID 989).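 Also: cells exposed to compound for 24 h at 37 °C; % is scaled to controls: 0 for no effect and ±100 for the full control effect; nearly all actives have a fitted effect of over 50% in size.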 The gist of the method:
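Luminescent ATP signal (CellTiter-Glo, 30 min room temperature) measures viable lymphoblastoid cells after 24 hr compound treatment at 37 C. Decreased ATP reflects acute toxicity; AC50 values come from Hill-equation modeling.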

Experiment [17] in a line: Cell Viability - LYMP1-002 - Assay at 40 hr (AID 994). Also: nearly all actives have a fitted effect of over 60% in size. Also: potency is read from the fitted curve at half-maximal effect. The gist of the method:
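Luminescent ATP signal served as the viability readout, with decreases taken as toxicity. Cells were treated with compounds across a concentration range for 40 hours at 37 C, and AC50 values came from standard Hill modeling.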

Experiment [18] has as its target Retinoic acid receptor RXR-alpha (Homo sapiens) (UniProt P19793). Kind of experiment: qHTS assay for small molecule agonists of retinoid X receptor alpha signaling (AID 588544; calls by dose curve;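 also: 0% = DMSO basal wells and 100% = reference agonist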).
Experiment [19] in a line: qHTS assay for small molecule antagonists of the retinoid-related orphan receptor gamma (ROR-gamma) signaling pathway - cell viability counter screen (AID 720652; active = well fitted curve in the direction sought with a large enough effect in the repeat runs; an effect the other way counts as inactive or inconclusive). The method in brief: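 Luminescence from CellTiter-Glo after 30 min at room temperature reported cellular ATP as the cytotoxicity measure. Cells were the CHO reporter line with doxycycline-induced ROR-gamma expression, exposed to compound for 16 hr at 37 C.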

Experiment [20] can be described thus: qHTS assay to identify small molecules that stimulate interleukin-8 (IL-8) secretion (AID 651758; active = well fitted activation curve with a large enough effect in the signal ratio; the % refers to the signal ratio; also: potency is read from the fitted curve at half-maximal effect; as to activation: 0% is about no effect). The gist of the method:
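THP-1 cells (2000/well) exposed to compound 16 h at 37 C; secreted IL-8 then detected by HTRF with cryptate- and XL665-labelled anti-IL-8 antibody pair after 1-3 h at room temperature.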

Where “and” joins values, the source holds several entries; their conditions need not be identical. Identical values can stand only once. Results filed as inconclusive are left out. Where a structure was tested more than once in an assay, its records may differ in their call. Calls of active or inactive are those of the source. Unless noted, calls follow the shape of the dose curve; as a rule, active = well fitted curve in the direction sought with a large enough effect; inconclusive = small, poorly fitted or top-dose-only effect, or another doubt; inactive = no such curve, though single readings can be large; an effect the other way counts as inactive or inconclusive.

Retinoic acid receptor RXR-alpha (Homo sapiens), sequence (P19793 whole entry, looked up): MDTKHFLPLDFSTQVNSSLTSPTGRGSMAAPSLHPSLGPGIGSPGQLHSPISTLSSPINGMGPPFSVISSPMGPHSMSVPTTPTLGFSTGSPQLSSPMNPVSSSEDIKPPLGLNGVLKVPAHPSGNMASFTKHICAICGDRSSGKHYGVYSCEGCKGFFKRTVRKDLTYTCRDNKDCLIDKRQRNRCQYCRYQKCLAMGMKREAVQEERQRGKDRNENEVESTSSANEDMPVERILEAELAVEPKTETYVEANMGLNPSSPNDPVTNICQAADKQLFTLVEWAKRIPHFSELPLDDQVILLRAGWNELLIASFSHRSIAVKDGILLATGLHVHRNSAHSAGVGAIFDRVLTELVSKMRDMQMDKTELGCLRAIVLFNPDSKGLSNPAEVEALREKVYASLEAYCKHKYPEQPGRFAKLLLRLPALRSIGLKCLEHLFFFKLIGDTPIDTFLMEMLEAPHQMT
Thyroid hormone receptor beta (Homo sapiens), sequence (P10828 whole entry, looked up): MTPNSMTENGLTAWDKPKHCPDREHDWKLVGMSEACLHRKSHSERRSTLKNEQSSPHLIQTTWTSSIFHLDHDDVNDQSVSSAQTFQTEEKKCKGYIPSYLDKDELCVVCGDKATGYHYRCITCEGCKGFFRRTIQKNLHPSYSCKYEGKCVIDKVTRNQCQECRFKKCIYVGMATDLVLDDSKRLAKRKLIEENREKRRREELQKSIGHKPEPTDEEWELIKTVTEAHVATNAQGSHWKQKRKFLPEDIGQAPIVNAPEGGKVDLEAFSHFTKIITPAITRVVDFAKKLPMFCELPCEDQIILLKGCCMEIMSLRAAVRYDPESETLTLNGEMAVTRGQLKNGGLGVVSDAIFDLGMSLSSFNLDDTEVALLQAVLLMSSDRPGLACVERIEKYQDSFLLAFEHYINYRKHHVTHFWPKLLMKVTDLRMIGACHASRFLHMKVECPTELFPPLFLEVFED
Bile acid receptor (Homo sapiens), sequence (Q96RI1 whole entry, looked up): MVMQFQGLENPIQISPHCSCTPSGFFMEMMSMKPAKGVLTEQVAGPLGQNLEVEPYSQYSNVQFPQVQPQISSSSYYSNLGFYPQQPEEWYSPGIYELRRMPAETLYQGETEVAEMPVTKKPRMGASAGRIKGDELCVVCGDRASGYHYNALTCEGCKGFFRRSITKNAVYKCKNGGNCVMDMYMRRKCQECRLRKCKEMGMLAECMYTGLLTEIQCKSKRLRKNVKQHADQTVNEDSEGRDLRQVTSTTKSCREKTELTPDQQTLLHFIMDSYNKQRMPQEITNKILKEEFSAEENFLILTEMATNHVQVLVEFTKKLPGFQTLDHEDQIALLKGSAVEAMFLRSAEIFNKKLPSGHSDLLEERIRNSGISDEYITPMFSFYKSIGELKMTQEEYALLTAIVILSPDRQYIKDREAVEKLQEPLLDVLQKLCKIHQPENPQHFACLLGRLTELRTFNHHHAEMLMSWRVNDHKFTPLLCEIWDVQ
Glucocorticoid receptor (Homo sapiens), sequence (P04150 whole entry, looked up): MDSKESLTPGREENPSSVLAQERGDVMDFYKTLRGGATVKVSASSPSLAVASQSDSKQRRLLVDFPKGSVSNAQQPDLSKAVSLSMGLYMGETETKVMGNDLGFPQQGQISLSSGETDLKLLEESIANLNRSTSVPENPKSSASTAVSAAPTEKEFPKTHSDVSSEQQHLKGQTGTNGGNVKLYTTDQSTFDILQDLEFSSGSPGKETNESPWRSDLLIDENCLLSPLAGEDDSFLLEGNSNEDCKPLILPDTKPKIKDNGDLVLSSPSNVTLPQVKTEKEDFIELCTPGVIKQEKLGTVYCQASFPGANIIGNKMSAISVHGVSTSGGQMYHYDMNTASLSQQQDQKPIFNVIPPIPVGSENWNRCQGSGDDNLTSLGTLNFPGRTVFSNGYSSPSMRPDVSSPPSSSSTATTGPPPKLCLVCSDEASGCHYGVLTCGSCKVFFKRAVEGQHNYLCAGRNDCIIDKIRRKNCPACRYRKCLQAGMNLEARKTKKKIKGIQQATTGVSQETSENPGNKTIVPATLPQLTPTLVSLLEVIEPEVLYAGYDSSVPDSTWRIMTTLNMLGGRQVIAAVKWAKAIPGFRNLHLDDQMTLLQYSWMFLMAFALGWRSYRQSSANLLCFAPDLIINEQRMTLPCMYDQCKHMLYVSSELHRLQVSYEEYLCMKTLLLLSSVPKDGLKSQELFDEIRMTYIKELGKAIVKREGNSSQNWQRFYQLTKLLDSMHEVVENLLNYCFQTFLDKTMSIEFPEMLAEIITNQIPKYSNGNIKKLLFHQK

For the molecule `O=Nc1ccc(Nc2ccccc2)cc1`, the Potency result in [1] and in experiment [2] was “inactive” each time.
As for `C=CC(=O)OCCCCCCOC(=O)C=C`, the Potency result in experiment [1], in experiment [9] and in experiment [11] was “inactive” each time. Further, the Potency in experiment [3] was 39.8 µM (active); in [4], 39.8 µM (active); in [5] it was 50.1 µM (active); in [6], 50.1 µM (active); in [7] it was 31.6 µM (active); in [10], 39.8 µM (active) and inactive. In addition, the result in experiment [8] was inactive. In addition, in [12], the activity change % (negative = inhibition) is -7.08% (inactive).
As for `Clc1nc2ccccc2nc1Cl`, the Potency result in [1], in [4], in experiment [5], in experiment [6], in experiment [13] and in [14] was “inactive” throughout. The Potency entry in [10] was “inactive”. In [8], the call was inactive. For the same molecule, the activation in experiment [15] was 3.19% (inactive).
Take `NC(=O)Nc1nc2ccccc2[nH]1`: the Potency entry in [1], in experiment [3], in experiment [13], in experiment [16], in [17] and in experiment [14] was “inactive” throughout. The Potency entry in experiment [9] and in experiment [18] was “inactive” in each case. The molecule was called inactive in [8]. The activity change % (negative = inhibition) in experiment [12] is -13.1% (inactive).
In the case of `Cc1cc(-c2ccc(N=Nc3cc(S(=O)(=O)O)c4ccccc4c3N)c(C)c2)ccc1N=Nc1cc(S(=O)(=O)O)c2ccccc2c1N`, the Potency result in [16], in experiment [14], in experiment [18] and in experiment [19] was “inactive” in each case. The molecule was called inactive in experiment [8]. In experiment [12], the activity change % (negative = inhibition) is -25.1% (inactive).
With `CCCCCCCC/C=C\CCCCCCCC(=O)N(CCO)CCO`, the Potency entry in experiment [1], in [5], in experiment [6], in experiment [13], in experiment [16] and in [17] was “inactive” each time. The Potency entry in experiment [14] and in experiment [9] was “inactive” each time.
For the molecule `CC(=O)CC(=O)Nc1ccccc1`, the Potency result in experiment [1], in [2], in experiment [3], in experiment [4], in [6] and in experiment [16] was “inactive” throughout. The Potency entry in experiment [17], in [9], in [10], in experiment [11], in experiment [18] and in [20] was “inactive” throughout. The Potency result in experiment [19] is “inactive”. Besides, the activation in experiment [15] was -8.89% (inactive). For the same molecule, the activity change % (negative = inhibition) in experiment [12] was 8.7% (inactive) and 11% (inactive).
As to `O=CC(=O)c1ccccc1`, the Potency result in experiment [1], in experiment [2], in experiment [17], in [14], in [10] and in experiment [20] was “inactive” throughout. The molecule was called inactive in experiment [8].
On to `O=C(OCC1CO1)C1CCCCC1C(=O)OCC1CO1` (centres undefined), for which the Potency entry in [1], in [2], in [5], in experiment [10] and in experiment [19] was “inactive” in each case. Further, the Potency in experiment [17] is 39.8 µM (active); in experiment [20], 66.8 µM (active). For the same molecule, in experiment [12], the activity change % (negative = inhibition) was -2.36% (inactive).
`CCN(CC)c1ccc(N)cc1`: the Potency result in [2] and in experiment [5] was “inactive” in each case. Also, in [20], the Potency is 37.6 µM (active).
Regarding `Oc1cc2c(cc1O)[C@H]1c3ccc(O)c(O)c3OC[C@@]1(O)C2`, the Potency is 39.8 µM (active) in experiment [3], 50.1 µM (active) in [4], 50.1 µM (active) in [5] and 39.8 µM (active) in experiment [13]. In addition, the outcome in [8] was inactive. Further, the Potency entry in experiment [14] and in experiment [18] was “inactive” each time. Also, in experiment [15], the activation is 0.204% (inactive). Further, the activity change % (negative = inhibition) in [12] is -14.1% (inactive).
For `Cc1ccccc1OCC1CO1` (centres undefined), the Potency result in experiment [1], in [2], in [4], in [5], in [6] and in [7] was “inactive” in each case. Moreover, the Potency entry in experiment [14], in experiment [9], in experiment [10], in experiment [18], in [20] and in experiment [19] was “inactive” in each case. In [8], the result was inactive. The activation in experiment [15] was -5.02% (inactive).
Turning to `O=C(Cl)c1ccc([N+](=O)[O-])cc1`, the Potency result in experiment [1], in experiment [2], in experiment [4], in experiment [5], in experiment [13] and in experiment [17] was “inactive” in each case. Further, the Potency entry in [14], in [10], in experiment [18] and in [20] was “inactive” throughout. Also, the outcome in experiment [8] was inactive. Moreover, in experiment [15], the activation was -2.19% (inactive).
